# Laboratory results reported in PubChem BioAssay (NCI).
# The panel holds about 83,000 compounds, 20% with a hit somewhere; the sample as a whole holds those more often.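 The endpoint reported here, percent growth, reads 100 for growth as untreated, 0 for no net growth and -100 for all cells dead.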 Values without a mark were called inactive. Activity calls are given as the source filed them. How the source made its calls: active means growth percent below 10; inactive means the rest.
# Experiments:
# Assay in all cases: NCI-60 one-dose screen, 48 h (100 = growth as untreated, 0 = no growth, -100 = all killed)
# Conditions in all cases: 10 µM unless noted
# [1] = test system: NCI-H23 lung
# [2] = test system: NCI-H226 lung
# [3] = test system: NCI-H322M lung
# [4] = test system: HOP-62 NSCLC
# [5] = test system: NCI-H460 lung
# [6] = test system: NCI-H522 lung
# [7] = test system: A549/ATCC NSCLC
# [8] = test system: 786-0 renal
# [9] = test system: COLO 205 colon
# [10] = test system: HOP-92 NSCLC
SMILES,growth [1],growth [2],growth [3],growth [4],growth [5],growth [6],growth [7],growth [8],growth [9],growth [10]
N#CC1C(=O)NC(c2ccccc2[N+](=O)[O-])c2sc3c(F)cccc3c21 (stereo unspecified),68.9%,-14.9% (active),67.2%,33.8%,2.01% (active),88.6%,47.2%,90%,70.1%,–
O=c1cc(-c2ccccc2)oc2cc(OCc3cn(Cc4ccc(F)cc4)nn3)cc(O)c12,45.8% [100 µM],60.9% [100 µM],86.1% [100 µM],-28.5% [100 µM] (active),71.4% [100 µM],15.1% [100 µM],81.2% [100 µM],2.24% [100 µM] (active),103% [100 µM],–
O=C(NCc1ccccc1)C(Cl)Cl,104%,93.3%,102%,98.6%,108%,101%,97.4%,104%,116%,–
O=[N+]([O-])c1cc([N+](=O)[O-])c(C(F)(F)F)cc1NN=C(c1ccc(O)cc1)c1ccc(O)cc1,-15.7% (active),78.6%,113%,-55.4% (active),-37.8% (active),-61.5% (active),-60.4% (active),-27.5% (active),-11% (active),–
OC(c1ccc(Cl)cc1)(c1ccc(Cl)cc1)C(O)(c1ccc(Cl)cc1)c1ccc(Cl)cc1,53.1%,54.6%,46.4%,65.1%,26.6%,41.6%,44.9%,31.9%,45%,–
C[C@H]1[C@H](C)CC[C@]2(C(=O)N3CCN(C)CC3)CC[C@]3(C)C(=CC[C@@H]4[C@@]5(C)C/C(=C/c6ccco6)C(=O)C(C)(C)[C@@H]5CC[C@]43C)[C@H]12,32.5% [100 µM],37.4% [100 µM],51.6% [100 µM],35.8% [100 µM],6.22% [100 µM] (active),4.91% [100 µM] (active),24.8% [100 µM],40.6% [100 µM],40.4% [100 µM],–
CCCCCn1sc(=O)n(Cc2ccc(CNC(=O)OCc3ccc4cccc(O)c4n3)cc2)c1=O,25.1%,21.9%,41.8%,-0.186% (active),6.42% (active),-49.1% (active),20.6%,-71% (active),-45.2% (active),–
Cc1ccc2c(n1)C(=O)C(Cl)=C(Nc1ccc(N3CCN(C)CC3)cc1)C2=O,16.7%,105%,97.3%,63.7%,97.2%,-63.8% (active),97.6%,52.2%,82.5%,–
C=C(C)[C@@H]1CC[C@]2(C(=O)NCCNCCNCCN)CC[C@]3(C)[C@H](CC[C@@H]4[C@@]5(C)CCC(=O)C(C)(C)[C@@H]5CC[C@]43C)[C@@H]12,-35.2% [100 µM] (active),74.3% [100 µM],-81.1% [100 µM] (active),43.1% [100 µM],-90.9% [100 µM] (active),-69.7% [100 µM] (active),-76.5% [100 µM] (active),-84.5% [100 µM] (active),-47.5% [100 µM] (active),–
Cc1cc(C)nc(SCC(=O)Nc2cccc(N=Cc3ccccc3O)c2)n1,98%,–,101%,102%,101%,86.6%,101%,103%,105%,77.4%
O=C(CSc1nc2ccc([N+](=O)[O-])cc2[nH]1)Nc1cccc(Cl)c1,-2.48% (active),–,62.4%,35%,25.3%,4.64% (active),–,28.6%,26.4%,-27.9% (active)
CCCCCCNC(=O)Nc1ncnc2c1ncn2-c1ccccc1,98%,–,94.9%,77.6%,102%,82.5%,88%,85.5%,88.8%,89.3%
CC[C@]12C=CCN3CC[C@@]4(c5ccc(OC)cc5N(C)[C@H]4[C@@](O)(C(=O)OC)[C@@H]1OC(=O)CCC(=O)O[C@H]1CC[C@H]4[C@@H]5CCC6=CC(=O)CC[C@@H]6[C@H]5CC[C@]14C)[C@@H]32,12.9% [100 µM],–,36.1% [100 µM],21.9% [100 µM],1.51% [100 µM] (active),3.35% [100 µM] (active),14.5% [100 µM],10.2% [100 µM],-87.6% [100 µM] (active),-20.3% [100 µM] (active)
COc1ccc(-c2ccc(NNC(=O)c3ccc(F)cc3)nn2)cc1OC,83.7%,–,72.2%,57.6%,93.2%,72.8%,72.4%,63.4%,75.6%,–
CCOC(=O)c1cnc2ccc(Br)cc2c1Nc1cccc(S(N)(=O)=O)c1,93%,–,105%,97.1%,105%,96.6%,101%,105%,128%,–
Cc1nn(-c2ccccc2)c(N2CCOCC2)c1-c1nc2ccc([N+](=O)[O-])cc2[nH]1,107%,–,93.2%,128%,99.5%,80.5%,94%,107%,124%,–
CCn1cc(-c2ccnc(NCCNS(=O)(=O)c3cccc4ccccc34)c2)c(-c2cccc(O)c2)n1,100%,–,98.9%,113%,102%,105%,103%,92.3%,112%,79.8%
CC1Cc2ccc(OCCN(C)C)cc2C1=O (stereo unspecified),103%,–,97.8%,96.4%,105%,106%,88.9%,101%,105%,82.1%
Cn1cc(-c2noc(C(=O)c3cn(C)c4ncc(Br)cc34)n2)c2ccccc21,97.7%,–,91%,102%,99.8%,91.6%,99.3%,91.3%,107%,37.6%
Cc1ccccc1-n1nnc(C(=O)Nc2nc3ccc(F)cc3s2)c1C,55.7%,–,71.2%,86%,65.7%,66.4%,64.5%,76.2%,80.5%,55.7%
CCOC(=O)c1nc2c3ccccc3ccn2c1C(=O)OC,97.2%,–,95.6%,95.5%,103%,90.6%,92.8%,93.8%,104%,103%
c1ccc2c(c1)CN(CCCN1CCOCC1)C2,99.6%,–,99.7%,103%,103%,98.3%,96.8%,102%,108%,126%
CCN1CCN(CC(=O)Nc2nc3ccc(NCc4ccc(Cl)cc4)cc3s2)CC1,69.2%,–,79.4%,77.6%,54.7%,86.3%,61.5%,73%,23.8%,31.6%
CCOC(=O)C(c1ccccc1)N1C(=O)c2ccccc2C1=O (stereo unspecified),87.2%,–,96.2%,95.8%,100%,96.8%,97.6%,102%,98.5%,82%
CCN(CC)c1cc(N)c(Cc2c(N)cc(N(CC)CC)cc2Cl)c(Cl)c1,11.1%,–,96.9%,51.8%,35%,-3.79% (active),47%,74.3%,21.4%,26.1%
